DUSP3 inh = DUSP3 (human) phosphatase inhibition; recombinant VHR phosphatase, pNPP absorbance; P51452; inhibition, % at 13.3 µM; 290,000 compounds, 0.52% hits; in the data active = inhibition above about 50%
Target sequence (P51452 whole entry, looked up): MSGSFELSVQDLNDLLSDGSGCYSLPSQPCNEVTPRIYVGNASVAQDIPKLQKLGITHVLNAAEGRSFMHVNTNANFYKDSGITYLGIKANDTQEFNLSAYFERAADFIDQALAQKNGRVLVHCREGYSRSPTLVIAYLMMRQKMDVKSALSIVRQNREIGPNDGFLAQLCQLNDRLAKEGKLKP
SARS 3CLpro inh = SARS-CoV 3CLpro protease inhibition. P0C6X7. recombinant SARS-CoV 3CLpro, quenched FRET peptide cleavage. inhibition, % at 6 µM. 290,000 compounds, 0.14% hits. AID 1706; in the data active = inhibition above about 12%
CCHF vOTU inh = CCHFV vOTU protease inhibition | 370,000 compounds, 0.55% hits | Pep-AMC fluorescence | inhibition, % at 11.5 µM; in the data active = inhibition above about 30%; note: 0% = vehicle wells with enzyme and 100% = no enzyme wells
Mtb hypoxia inh = reduces hypoxia-regulated biosensor signal in M. tuberculosis | 300,000 compounds, 0.1% hits | M. tuberculosis hypoxia-regulated fluorescent reporter, fluorescence | fluorescence inhibition, % (no concentration beside the values); in the data active = fluorescence inhibition mostly above about 23%, no sharp cut-off; inactive = mostly below about 17%
PriA SSB inh = inhibitors of Klebsiella pneumoniae PriA binding to SSB C-terminal tail; 430,000 compounds, 0.6% hits; inhibition, % at 33 µM; AID 1272365; AlphaScreen SSBct-PriA binding, biotinylated peptide; in the data active = inhibition mostly above about 37%, no sharp cut-off; inactive = mostly below about 20%;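 note: plate controls were negative control peptide for no effect and reference peptide for full effect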
Active calls of the source: *. Hits are enriched below; roughly 1.3% of the tested compounds scored in any of these assays.

How did COC(=O)C1=CN(c2cccc(C)c2)C=C(C(=O)OC)C1c1cc(OC)c(O)c([N+](=O)[O-])c1 do in these assays?
DUSP3 inh: -4.3; SARS 3CLpro inh: 2.3; CCHF vOTU inh: -3.1; Mtb hypoxia inh: 0.0; PriA SSB inh: 53.1*

What do the screens show for `O=C(Nc1ccccc1)c1sccc1Oc1ccc([N+](=O)[O-])cc1F`?
DUSP3 inh: 1.2; SARS 3CLpro inh: 5.2; CCHF vOTU inh: 5.3; Mtb hypoxia inh: 14.0; PriA SSB inh: 43.9*

How did CCN1CCN(C(=O)COc2ccc(S(=O)(=O)N3CCOCC3)cc2C)CC1 do in these assays?
DUSP3 inh: 54.4*; SARS 3CLpro inh: 0.6; CCHF vOTU inh: 5.9; Mtb hypoxia inh: 1.9; PriA SSB inh: 3.6

Results for O=c1c2[nH]c3ccc(Br)cc3c2ncn1CCCn1ccnc1 ?
DUSP3 inh: 23.2; SARS 3CLpro inh: 1.6; CCHF vOTU inh: 10.6; Mtb hypoxia inh: 4.0; PriA SSB inh: 60.7*

Results for CCCCCCOC(=O)Cc1c(C)nc(N)[nH]c1=O ?
DUSP3 inh: -8.5; SARS 3CLpro inh: 1.0; CCHF vOTU inh: 11.1; Mtb hypoxia inh: 8.1; PriA SSB inh: -3.7

Results for COc1ccc(-c2csc(CN3CCN(C(=O)c4ccc(Br)o4)CC3)n2)cc1 ?
PriA SSB inh: 44.0*

Results for CCC(C(=O)Nc1c(C)nc2sc(C)c(C)n2c1=O)c1ccccc1 (stereo not given) ?
PriA SSB inh: -14.0

What do the screens show for `COc1ccc(CCNC(=O)CSc2ccc(-c3ccccn3)nn2)cc1OC`?
PriA SSB inh: 93.8*

Results for Cc1ccc(Nc2nc(CSc3nnc(-c4ccncc4)n3C)cs2)cc1 ?
DUSP3 inh: 58.3*; SARS 3CLpro inh: 2.7; CCHF vOTU inh: -12.4; Mtb hypoxia inh: 9.6; PriA SSB inh: 4.8

Results for CCCc1nnsc1C(=O)NCC(C)(O)COC (stereo not given) ?
PriA SSB inh: -1.0

Results for CC(Oc1ccccc1)C(=O)Nc1nc(C2CCCCC2)cs1 (stereo not given) ?
PriA SSB inh: -32.0

How did O=C(COc1ccccc1)N1c2ccccc2Sc2ccccc21 do in these assays?
DUSP3 inh: 0.1; SARS 3CLpro inh: 0.3; CCHF vOTU inh: -16.4; Mtb hypoxia inh: 14.8; PriA SSB inh: -12.2

Results for O=C(CN1C(=O)C2CCCCC2C1=O)Nc1nc(-c2ccccn2)cs1 (stereo not given) ?
DUSP3 inh: -6.7; SARS 3CLpro inh: -5.3; CCHF vOTU inh: 8.9; Mtb hypoxia inh: -2.8; PriA SSB inh: 81.4*

What do the screens show for `CN(C)c1ccc(/C=C2/SC(N3CCN(CCC#N)CC3)=NC2=O)cc1`?
PriA SSB inh: -14.0

Results for CCn1cc(NC(=O)N2CCN(c3cccc(Cl)c3)CC2)c2ccccc21 ?
PriA SSB inh: 31.0*

How did O=C(Nc1nncs1)c1cc(Cl)ccn1 do in these assays?
PriA SSB inh: 123.5*

How did COc1cnc(-c2ccccn2)nc1Sc1ccccc1 do in these assays?
DUSP3 inh: 11.9; SARS 3CLpro inh: 6.5; CCHF vOTU inh: 4.9; Mtb hypoxia inh: 9.9; PriA SSB inh: 22.2

How did Cc1cccc(Nc2nc(N)c([N+](=O)[O-])c(N3CC(C)OC(C)C3)n2)c1 (stereo not given) do in these assays?
SARS 3CLpro inh: -2.1; CCHF vOTU inh: 24.6; Mtb hypoxia inh: 4.4; PriA SSB inh: 23.2

What do the screens show for `Cc1cc(C(c2ccc(C)o2)c2ccc(C)o2)c(O)c([N+](=O)[O-])c1`?
DUSP3 inh: 11.6; SARS 3CLpro inh: -0.9; CCHF vOTU inh: 9.0; Mtb hypoxia inh: -7.5; PriA SSB inh: 10.1

Results for CCC(C(=O)Nc1ccc(-n2ccnc2)nc1)c1ccccc1 (stereo not given) ?
PriA SSB inh: 32.0

What do the screens show for `O=C(c1cc2cc([N+](=O)[O-])ccc2oc1=O)N1CCc2ccccc2C1`?
PriA SSB inh: -4.0

How did CCOc1ccc(N=c2cc(-c3ccc(OC)cc3)oc3ccccc23)cc1 do in these assays?
DUSP3 inh: -7.5; SARS 3CLpro inh: 4.8; CCHF vOTU inh: -16.4; Mtb hypoxia inh: 7.9; PriA SSB inh: 38.6*

How did Cc1oncc1C(=O)NCCn1nc(-c2cccs2)cc1C1CC1 do in these assays?
PriA SSB inh: -12.0

What do the screens show for `CCCCC(=O)N1CCN(c2ccc(-c3ccc(C)cc3C)nn2)CC1`?
PriA SSB inh: 4.0

What do the screens show for `Cc1onc(-c2ccccc2Cl)c1C(=O)NCC(O)c1cccn1C` (stereo not given)?
PriA SSB inh: -19.0

Results for COc1ccc2sc(N(CCCN3CCOCC3)C(=O)c3cccc([N+](=O)[O-])c3)nc2c1 ?
PriA SSB inh: 47.0*

Results for CCN(CC)c1ccc(C=C2C(=O)N(C)C(=S)N(C)C2=O)o1 ?
DUSP3 inh: -2.9; SARS 3CLpro inh: -5.6; CCHF vOTU inh: 8.6; Mtb hypoxia inh: 45.8*; PriA SSB inh: -9.6

How did Cc1ccc2nc(SCC(=O)Nc3nonc3C)[nH]c2c1 do in these assays?
DUSP3 inh: 54.4*; SARS 3CLpro inh: -1.7; CCHF vOTU inh: 9.7; Mtb hypoxia inh: 12.5; PriA SSB inh: -0.5

What do the screens show for `COc1cccc(Nc2nc(C(N)CC(C)C)cs2)n1` (stereo not given)?
CCHF vOTU inh: 16.2

Results for CC(=O)c1cccc(NC(=O)CCc2nnc3ccc(N4CCN(C)CC4)nn23)c1 ?
DUSP3 inh: -9.1; SARS 3CLpro inh: -0.9; CCHF vOTU inh: 6.5; Mtb hypoxia inh: -7.7; PriA SSB inh: -11.8

What do the screens show for `COC(=O)c1ccc(C(=O)Nc2nnc(-c3ccc4c(c3)CCCC4)o2)cc1`?
PriA SSB inh: 38.0*

How did CC1CN(c2oc(COc3ccc(Cl)cc3Cl)nc2C#N)CC(C)O1 (stereo not given) do in these assays?
DUSP3 inh: 17.6; SARS 3CLpro inh: 3.1; CCHF vOTU inh: 12.1; Mtb hypoxia inh: -1.7; PriA SSB inh: 42.9*

How did COc1ccc(S(=O)(=O)N2CCN(Cc3cccc(Cl)c3)CC2)cc1 do in these assays?
DUSP3 inh: -12.8; SARS 3CLpro inh: 0.9; CCHF vOTU inh: 1.1; Mtb hypoxia inh: -0.4; PriA SSB inh: -8.4

How did CC(C)(Oc1ccc(Cl)cc1)C(=O)NCCn1ncc2c(=O)n(Cc3cccc(Cl)c3)cnc21 do in these assays?
PriA SSB inh: -18.0

Results for CC(=O)c1ccc2c(c1)C1C(Cl)C(Sc3ccccc3[N+](=O)[O-])CC1C(C(=O)O)N2 (stereo not given) ?
DUSP3 inh: 12.7; SARS 3CLpro inh: -6.5; CCHF vOTU inh: -4.7; Mtb hypoxia inh: 1.8; PriA SSB inh: 46.4*

What do the screens show for `COc1ccc(C(=O)NCCc2ccc3c(c2)CCCN3C)cc1`?
PriA SSB inh: 33.3

How did COc1ccc(-c2nsc(SCC(=O)N3CCCCC3)n2)cc1 do in these assays?
PriA SSB inh: -12.0

Results for O=C(NCc1ccccc1Cl)C1CCN(S(=O)(=O)N2CCCCCC2)CC1 ?
DUSP3 inh: 53.6*; SARS 3CLpro inh: -1.2; CCHF vOTU inh: -7.5; Mtb hypoxia inh: 7.2; PriA SSB inh: -9.1

From PubChem BioAssay
